# Data as given in PubChem BioAssay (EPA / NIEHS).
# Inconclusive results are not listed. Calls of active or inactive are those of the source. Rule for the calls, unless noted: active = hit-call score of the fitted dose curve at least 0.9, where 1 is the maximum; inactive = score below 0.9.
# How the values were obtained:
# [1] = system: SRY-box transcription factor 17 (SOX17) Protein Expression, Deisenroth Lab, SOX17 (gene 64321); experiment: CCTE_Deisenroth_DEVTOX-GLR_Endo_SOX17: CCTE's DevTox GLR-Endo Assay Evaluation of SRY-box transcription factor 17 (SOX17) Protein Expression, Deisenroth Lab (AID 2284413)
# Procedure, shortened: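 RUES2-GLR human pluripotent cells were differentiated toward endoderm for 48 h and received two compound doses 24 h apart (1 nM - 200 uM, 10 points). High-content imaging of fixed cells gave the percent SOX17+ cells per cell count, expressed as percent change versus 0.2% DMSO.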
# [2] = system: Brachyury (BRA) Protein Expression, TBXT (gene 6862); experiment: CCTE_Deisenroth_DEVTOX-GLR_Endo_BRA: CCTE's DevTox GLR-Endo Assay Evaluation of Brachyury (BRA) Protein Expression, Deisenroth Lab (AID 2284417)
# Procedure, shortened: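 Read-out: BRA+ cell count divided by total cell count by high-content imaging (5 fields per well), expressed relative to 0.2% DMSO solvent control. RUES2-GLR cells dosed twice over a 48 h differentiation; concentrations 1 nM - 200 uM.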
# [3] = CCTE_Deisenroth_DEVTOX-GLR_Endo_CellCount: Viability Assessment in CCTE's DevTox GLR-Endo Assay, Deisenroth Lab (AID 2284420)
# Experimental: CCTE_Deisenroth_DEVTOX-GLR_Endo assay is a cell-based, multiplex-readout assay that uses RUES2-GLR, a human pluripotent cell line, with measurements taken at 48 hours after chemical dosing in a 384-well microplateCCTE_Deisenroth_DEVTOX-GLR_Endo_CellCount is 1 of 4 assay components calculated from the CCTE_Deisenroth_DEVTOX-GLR_Endo assay and it measures cell count. Using fluorescent nuclear staining, loss-of-signal activity can be used to understand changes in cell viability with fluorescent microscopy. It is designed to make measurements of nuclei counts as a surrogate for cell number, as detected with optical fluorescence microscopy by Perkin Elmer Harmony nuclei detection algorithm. To generalize the intended target to other relatable targets, this assay component is annotated to the cell cycle intended target family, where the subfamily is cytotoxicity.Data from the assay component CCTE_Deisenroth_DEVTOX-GLR_Endo_CellCount was analyzed as 1 assay endpoint. The endpoint the percent change in cell count relative to the 0.2% DMSO control in the CCTE_Deisenroth_DEVTOX-GLR_Endo assay. Furthermore, this assay endpoint can be referred to as a primary readout, because this assay has produced multiple assay endpoints where this one serves as a measure of cytotoxicity.
# (§1) All assay protocols are aligned to the DevTox GLR-Endo assay workflow. Cells are seeded into 384-well microplates for 24 hours prior to initiating differentiation in defined media for a total duration of 48 hours. A total of two chemical exposures are administered in 24-hour intervals during the 48-hour differentiation period. At the assay termination point, cells are fixed and stained with a fluorescent dye demarcating the nucleus. High-content imaging is used to acquire brightfield and fluorescent channel images across 5 fields per well. Cell identification and mean biomarker fluorescence intensities are calculated with image analysis software to determine the total cell counts for viability assessment and the biomarker expression frequency for each lineage-dependent assay. A typical experimental design tests a 10-point concentration series (1 nM - 200 uM) for 28 compounds in single technical replicate. Assay plate controls include non-differentiated pluripotent cells (baseline control), lineage-specific differentiated cells (differentiation control), and DMSO solvent exposed differentiated cells (solvent control). Experiments typically comprise a minimum of four experimental replicates (n=4).
# [4] = system: SRY-box transcription factor 17 (SOX17) Protein Expression, Deisenroth Lab, SOX17 (gene 64321); experiment: CCTE_Deisenroth_DEVTOX-GLR_Pluri_SOX17: CCTE's DevTox GLR-Pluri Assay Evaluation of SRY-box transcription factor 17 (SOX17) Protein Expression, Deisenroth Lab (AID 2284427; active = hit-call score of the fitted dose curve at least 0.9, where 1 is the maximum)
# Procedure, shortened: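 The endpoint is SOX17+ cells as a fraction of cell count, corrected for the 0.2% DMSO control and obtained by high-content fluorescence imaging of fixed cells. Cells were RUES2-GLR under a 48-hour endoderm differentiation, dosed twice at 24-hour intervals over 1 nM–200 uM.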
# [5] = system: SRY-box transcription factor 2 (SOX2) Protein Expression, Deisenroth Lab, SOX2 (gene 6657); experiment: CCTE_Deisenroth_DEVTOX-GLR_Pluri_SOX2: CCTE's DevTox GLR-Pluri Assay Evaluation of SRY-box transcription factor 2 (SOX2) Protein Expression, Deisenroth Lab (AID 2284428)
# Procedure, shortened: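 Percent SOX2+ cells (SOX2+ count per total cells, fluorescent imaging) in RUES2-GLR human pluripotent line, expressed relative to 0.2% DMSO. Compounds dosed twice at 24 h intervals during 48 h, 1 nM - 200 uM, 10 concentrations.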
# [6] = system: Brachyury (BRA) Protein Expression, Deisenroth Lab, TBXT (gene 6862); experiment: CCTE_Deisenroth_DEVTOX-GLR_Pluri_BRA: CCTE's DevTox GLR-Pluri Assay Evaluation of Brachyury (BRA) Protein Expression, Deisenroth Lab (AID 2284429; active = hit-call score of the fitted dose curve at least 0.9, where 1 is the maximum)
# Experimental: CCTE_Deisenroth_DEVTOX-GLR_Pluri assay is a cell-based, multiplex-readout assay that uses RUES2-GLR, a human pluripotent cell line, with measurements taken at 48 hours after chemical dosing in a 384-well microplateCCTE_Deisenroth_DEVTOX-GLR_Pluri_BRA is 1 of 4 assay components calculated from the CCTE_Deisenroth_DEVTOX-GLR_Pluri assay and it measures an the percentage of cells in an mesoderm state. Using a type of inducible fluorescent protein reporter, gain-of-signal activity can be used to understand changes in gene expression with fluorescent microscopy. The percentage of BRA+ cells are determined by calculating the number of BRA+ cells divided by the cell count. To generalize the intended target to other relatable targets, this assay component is annotated to the transcription factor intended target family, where the subfamily is T-box protein.Data from the assay component CCTE_Deisenroth_DEVTOX-GLR_Pluri_BRA was analyzed as 1 assay endpoint. The endpoint is the percent BRA+ cell population minus the 0.2% DMSO control in the CCTE_Deisenroth_DEVTOX-GLR_Pluri assay. Furthermore, this assay endpoint can be referred to as a secondary readout, because this assay has produced multiple assay endpoints where this one serves as a measure of mesoderm differentiation.
# as §1
# [7] = CCTE_Deisenroth_DEVTOX-GLR_Pluri_CellCount: Viability Assessment in CCTE's DevTox GLR-Pluri Assay Evaluation of Total Cell Counts, Deisenroth Lab (AID 2284430)
# Procedure, shortened: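 RUES2-GLR human pluripotent cells, seeded 24 h, then differentiated 48 h with two chemical exposures 24 h apart; 10-point series 1 nM - 200 uM. Fixed, nuclear-stained, imaged (5 fields/well); nuclei count as % change vs 0.2% DMSO.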
# [8] = CCTE_Padilla_ZF_Score.Tail: CCTE's 144 Hour Post-fertilization zebrafish Assay Score for Tail Malformation, Padilla Lab (AID 2284414)
# Procedure, shortened: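 Wild-type zebrafish embryos, one per well in 200 uL 10% Hanks', dosed at 6-8 hpf, sealed, and kept at 26 C on a 14:10 h light cycle. Chemical was rinsed out at 5 dpf. Blinded brightfield scoring of tail defects followed at 6 dpf.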
# [9] = CCTE_Padilla_ZF_Score.Blood_pooling: CCTE's 144 Hour Post-fertilization zebrafish Assay Score for Blood Pooling, Padilla Lab (AID 2284415)
# Procedure, shortened: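 Wild-type outbred zebrafish embryos, one per well in 10% Hanks', exposed from 6–8 hpf in sealed plates at 26C on 14:10 h light:dark, rinsed at 5 dpf. Blinded stereomicroscope scoring of blood pooling at 6 dpf; gain-of-signal versus DMSO.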
# [10] = CCTE_Padilla_ZF_Score.Any: CCTE's 144 Hour Post-fertilization zebrafish Assay Score for Any Mortality or Malformation, Padilla Lab (AID 2284416)
# Procedure, shortened: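 Wild-type zebrafish embryos with chorions, one per well in 10% Hanks' from 6–8 hpf, dosed in sealed plates at 26 C, 14:10 h light:dark; rinsed at 5 dpf; blinded scoring at 6 dpf for death or malformation, versus DMSO.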
structure (smiles),measurement,setting,value
Nc1ccn([C@@H]2O[C@H](CO)[C@@H](O)[C@@H]2O)c(=O)n1,AC50,[1],0.539 µM (active)
same,AC50,[2],4.91 µM (active)
same,AC50,[3],0.259 µM (active)
same,AC50,[4],1.68 µM (active)
same,AC50,[5],0.244 µM (active)
same,AC50,[6],1.74 µM (active)
same,AC50,[7],0.234 µM (active)
NNC(=O)c1ccncc1,outcome,[1],inactive
same,outcome,[2],inactive
same,outcome,[3],inactive
same,outcome,[4],inactive
same,outcome,[5],inactive
same,outcome,[6],inactive
same,outcome,[7],inactive
O=S(=O)(O)CCC(F)(F)C(F)(F)C(F)(F)C(F)(F)C(F)(F)C(F)(F)F,outcome,[8],inactive
same,outcome,[9],inactive
same,outcome,[10],inactive
NC(=O)N1c2ccccc2C=Cc2ccccc21,AC50,[1],100 µM (active)
same,outcome,[2],inactive
same,AC50,[3],63.4 µM (active)
same,AC50,[4],64.8 µM (active)
same,AC50,[5],23 µM (active)
same,AC50,[6],47 µM (active)
same,outcome,[7],inactive
FC(F)(F)C(F)(F)C(F)(F)C(F)(F)C(F)(F)C(F)(F)I,outcome,[8],inactive
same,outcome,[9],inactive
same,outcome,[10],inactive
OC(O)(C(F)C(O)(O)C(F)(F)F)C(F)(F)F,outcome,[8],inactive
same,AC50,[9],36.6 µM (active)
same,AC50,[10],16.9 µM (active)
O=C(Cl)C(F)(F)C(F)(F)C(F)(F)C(=O)Cl,outcome,[8],inactive
same,outcome,[9],inactive
same,outcome,[10],inactive
NCC(F)(F)C(F)(F)C(F)(F)C(F)(F)F,outcome,[8],inactive
same,outcome,[9],inactive
same,outcome,[10],inactive
C[Si](C)(C)C(F)(F)C(F)(F)C(F)(F)F,outcome,[8],inactive
same,outcome,[9],inactive
same,outcome,[10],inactive
FC(F)(F)COC(OCC(F)(F)F)OCC(F)(F)F,outcome,[8],inactive
same,outcome,[9],inactive
same,outcome,[10],inactive
OCCC(F)(F)C(F)(F)C(F)(F)C(F)(F)F,outcome,[8],inactive
same,outcome,[9],inactive
same,outcome,[10],inactive
FC(F)C(F)(F)COCC1CO1 (stereo not drawn),outcome,[8],inactive
same,outcome,[9],inactive
same,AC50,[10],30.7 µM (active)
CCCC(CCC)C(=O)O,outcome,[1],inactive
same,outcome,[2],inactive
same,outcome,[3],inactive
same,outcome,[4],inactive
same,outcome,[5],inactive
same,outcome,[6],inactive
same,outcome,[7],inactive
FC(F)=C(F)C(F)(F)C(F)(F)C(F)(F)C(F)(F)C(F)(F)C(F)(F)F,outcome,[8],inactive
same,outcome,[9],inactive
same,outcome,[10],inactive
